From publication PMC5700166

The sequences below were run against T1, GST-Aq-NF-kB (Amphimedon queenslandica, UniProt A9Y5G7 2-389) (assay: protein-binding microarray (PBM); PBM: ~300 nM protein, 6 mM HEPES pH 7.8, 80 mM KCl, 0.5 mM EDTA, 0.5 mM EGTA, 6% glycerol, 35 ng/ul poly-dIdC, 1% milk, 1 h, room temperature; Ap Aiptasia and Nv Nematostella (sea anemones) / Co Capsaspora / Aq Amphimedon (sponge) / Dm Drosophila / Hu human; RHD is the Rel homology domain; high values mean tight binding). Settings: dsDNA, one strand shown.
T1 sequence: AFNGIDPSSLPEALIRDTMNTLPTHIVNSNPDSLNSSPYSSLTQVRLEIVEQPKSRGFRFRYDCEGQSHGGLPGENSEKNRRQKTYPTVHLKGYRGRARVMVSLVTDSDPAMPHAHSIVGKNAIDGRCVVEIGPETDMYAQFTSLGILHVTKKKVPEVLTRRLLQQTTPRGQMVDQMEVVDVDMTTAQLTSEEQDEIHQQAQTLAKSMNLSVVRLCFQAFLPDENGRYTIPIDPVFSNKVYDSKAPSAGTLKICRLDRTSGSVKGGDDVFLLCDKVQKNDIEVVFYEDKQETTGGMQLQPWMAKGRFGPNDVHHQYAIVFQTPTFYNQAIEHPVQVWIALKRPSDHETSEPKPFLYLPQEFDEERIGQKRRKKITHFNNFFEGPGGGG

Sequence	binding signal
CCGATTAACATCAAAGAAATTCCTGATGTTAATCGGGTCTTGATTCGCTTGACGCTGCTG	1.44 z-score
CCGATTAACATCACGGAATTCCGTGATGTTAATCGGGTCTTGATTCGCTTGACGCTGCTG	1.25 z-score
CCGATTAACATCACGGAAACTCCTGATGTTAATCGGGTCTTGATTCGCTTGACGCTGCTG	3.4 z-score
CCGATTAACATCAAGGATTTTCCTGATGTTAATCGGGTCTTGATTCGCTTGACGCTGCTG	3.08 z-score
CCGATTAACATCAAAAATTTCCTTGATGTTAATCGGGTCTTGATTCGCTTGACGCTGCTG	2.1 z-score
CCGATTAACATCAAAAAAAGTACTGATGTTAATCGGGTCTTGATTCGCTTGACGCTGCTG	1.54 z-score
CCGATTAACATCAGGAAACTCCATGATGTTAATCGGGTCTTGATTCGCTTGACGCTGCTG	2.15 z-score
